iPSC survival up = enhancers of human iPSC single-cell survival | survival enhancement, % at 20 µM | hiPSC single-cell survival, ATPlite luminescence; 100% = ROCK inhibitor wells, 0% = DMSO | 0.044% of 360,000 active; in the data active = survival enhancement above about 18%;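 also: cells exposed to compounds for 16 hours before the ATP read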
CF NFkB inh = blocks PAF-induced NF-kB reporter in cystic fibrosis cells. KKLEB NF-kB-GFP reporter, GFP fluorescence overnight. inhibition, % at 5 µM. 0.86% of 360,000 active;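 active = at least 50% inhibition at 5 µM, scaled per plate between neutral and stimulator controls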;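 also: PAF is a Pseudomonas aeruginosa culture filtrate used as stimulus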
KKLEB tox = counter-screen for CF NF-kB inhibitors: cytotoxicity; 0.36% of 360,000 active; KKLEB CF airway cells viability, ATPlite luminescence, overnight; hits give low values; cells stimulated with P. aeruginosa culture filtrate; activity change (cytotoxicity), % at 5 µM; AID 602141;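 active = corrected activity change at or below -50% at 5 µM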
C8 TRAIL sens = sensitizes caspase-8 expressing cells to TRAIL; inhibition (viability loss, TRAIL sensitization), % at 10 µM; 1% of 360,000 active; NB7+C8 cells + TRAIL, ATPlite viability luminescence;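 active = compounds causing at least 50% loss of cell viability in the single-dose screen, relative to plate controls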
HIF-2a block = blocks HIF-2a reporter activity. 786-0 RCC cells HIF-2a reporter, luciferase luminescence, overnight. inhibition, % at 18.8 µM. 0.72% of 360,000 active;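 active = inhibition of the luminescence signal of 40% or more relative to plate controls, in a single-dose primary screen at 18.75 µM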
PPC-1+TRAIL kill = kills PPC-1 cancer cells in the presence of TRAIL. PPC-1 cells + TRAIL, ATPLite viability luminescence. cell killing (% activity), % at 4 µM or 5 µM. 0.41% of 220,000 active;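 active = cell killing above 50% in the first pass at 4 µM, then a duplicate retest at 5 µM averaging 50% or more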
Mdm2 MdmX conf = Mdm2/MdmX (human) interaction inhibition, confirmed; AID 504601; 99% of 740 active; SaOS-2 split-luciferase Mdm2/MdmX complementation, luminescence; inhibition, % at 8 µM; shares compounds with HIF-2a block;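 active = mean inhibition of the luminescence signal across two replicates at or above 26 percent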
HIF-2a inh conf = confirmation of HIF-2a inhibitors | inhibition, % at 18.8 µM | shares compounds with HIF-2a block | 56% of 1,800 active | 786-0 RCC cells, HIF-2a luciferase reporter luminescence, overnight | AID 651580;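 active = mean inhibition across four replicates of at least 40 percent at the single tested concentration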
HIF-1a cs = HIF-1a inhibition counter-screen for HIF-2a hits; shares compounds with HIF-2a block; MiaPaCa-2 HIF-1a luciferase reporter, desferoxamine, overnight; inhibition, % at 18.8 µM; 72% of 1,800 active; AID 651589;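 active = mean inhibition of the reporter signal across four replicates at the single tested dose of 50% or more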
Each line names hits and unclear results; the compound was inactive in the other large screens (follow-up assays come after a bar, where shown). Most compounds without a hit are left out; they make up all but 2.2% or so of the library.

Cc1cc(C)n(S(=O)(=O)/C=C/c2ccccc2)n1	none | Mdm2 MdmX conf 93
O=C(O)CSc1nnc(CSc2nc3ccccc3s2)n1-c1ccccc1	none
COc1ccc(CNc2ncc(-c3ccc(F)cc3)n2C)c2ccccc12	HIF-2a block 40.9 (no result: PPC-1+TRAIL kill) | HIF-2a inh conf 92.7 | HIF-1a cs 104.1
CCC(=O)N1CCN(c2ccc(Cl)cc2NC(=O)c2ccc([N+](=O)[O-])o2)CC1	none (no result: PPC-1+TRAIL kill)
Cn1c(=O)[nH]c(=O)c2[nH]c(N(Cc3ccccc3)Cc3ccccc3)nc21	HIF-2a block 40.8 | HIF-2a inh conf inactive | HIF-1a cs inactive
CCc1ccc(OCC(=O)NC(NC(=S)Nc2ccccc2C)C(Cl)(Cl)Cl)cc1 (configuration not stated)	HIF-2a block 41 | HIF-2a inh conf inactive | HIF-1a cs 64
Nc1c(Cl)cnn(-c2ccccc2)c1=O	none (no result: PPC-1+TRAIL kill)
CN(C)CCCn1cnc2c(c1=N)C(c1ccccc1)c1ccc3ccccc3c1O2 (configuration not stated)	C8 TRAIL sens 70.5, HIF-2a block 92.6 (no result: PPC-1+TRAIL kill) | Mdm2 MdmX conf 103.0 | HIF-2a inh conf inactive | HIF-1a cs 105.8
O=C(Nc1ccc2c(c1)C(=O)NC2=O)c1cccc(C(F)(F)F)c1	none (no result: PPC-1+TRAIL kill)
COC(=O)C1=C(C)N(Cc2ccc(C)cc2)C(=O)/C1=C\c1ccc(O)c(OC)c1	none
c1ccc(COc2ncnc3c2ncn3CCCNCc2cccs2)cc1	none (no result: PPC-1+TRAIL kill)
CCc1nc(Nc2ccncc2)c2oc3ccccc3c2n1	HIF-2a block 47 | HIF-2a inh conf inactive | HIF-1a cs 82
CCCCCCCCCCCCCCCC(O)C[N+](C)(C)CCO (configuration not stated)	CF NFkB inh 54, KKLEB tox -62, C8 TRAIL sens 92, HIF-2a block 62 (no result: PPC-1+TRAIL kill) | HIF-2a inh conf 52 | HIF-1a cs 92
CCCN1C(=O)C2(C(C(=O)c3ccc(C)o3)=C(O)C(=O)N2CCCOC)c2ccccc21 (configuration not stated)	none
CC(=O)Nc1ccc(Sc2ccc([N+](=O)[O-])o2)cc1	CF NFkB inh 90, KKLEB tox -50, HIF-2a block 91 (no result: PPC-1+TRAIL kill) | HIF-2a inh conf 94 | HIF-1a cs 103
Cc1ccc(NC(=O)CCN2CCCCC2)cc1	HIF-2a block 61 (no result: PPC-1+TRAIL kill) | HIF-2a inh conf 55 | HIF-1a cs 73
Cc1[nH]c(C)c(S(=O)(=O)N2CCCCC2)c1C(=O)N1CCCCC1	none (no result: PPC-1+TRAIL kill)
CC(O)CNc1ncnc2cc(-c3ccc(F)cc3)sc12 (configuration not stated)	none (no result: PPC-1+TRAIL kill)
COc1ccc(C(=O)/C=C/C(=O)N(CC(=O)NC2CCCCC2)Cc2ccccc2)c(O)c1	CF NFkB inh 71, HIF-2a block 71 | HIF-2a inh conf 98 | HIF-1a cs 103
Cc1ccc(C(=O)OCC(=O)NC2CCCC2)cc1C	none (no result: PPC-1+TRAIL kill)
COc1ccc(N(C(=O)CCl)C(C(=O)NCCc2ccccc2)c2cccs2)cc1 (configuration not stated)	CF NFkB inh 90.2, KKLEB tox -92.1, C8 TRAIL sens 97.5, HIF-2a block 96.4 | HIF-2a inh conf 98.2 | HIF-1a cs 106.9
CCNC(=O)/C=C1\NC(C)(C)Cc2c1ccc1ccccc21	none
CC(C)=CCOc1ccc([C@@H]2COc3c(ccc4c3C=CC(C)(C)O4)C2)c(O)c1	HIF-2a block 61 (no result: PPC-1+TRAIL kill) | HIF-2a inh conf inactive | HIF-1a cs 100
COCCN(Cc1cccs1)S(=O)(=O)c1ccc(-c2ccc(=O)[nH]n2)s1	none (no result: PPC-1+TRAIL kill)
